The results in this text go back to PubChem BioAssay (NCI).

Several values for one entry are separate records, joined by “and”; a condition that tells them apart may be missing. Identical values can stand only once. About 83,000 compounds went through this panel and 20% of them were active in at least one assay; those are over-represented in the sample as a whole.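 Percent growth is the endpoint: 0 to 100 indicates growth inhibition (40 means 60% inhibition), 0 means no net growth, and negative values indicate cell death.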 Values without a mark were called inactive. Activity calls are given as the source filed them. How the source made its calls: active means growth percent below 10; inactive means the rest.

Some test systems named below: SR leukemia; RPMI-8226 leukemia; OVCAR-8 ovarian; OVCAR-5 ovarian; OVCAR-4 ovarian; SK-OV-3 ovarian; IGROV1 ovarian; OVCAR-3 ovarian; HS 578T breast; NCI/ADR-RES ovarian.
Assay in all cases: NCI-60 one-dose screen, 48 h (100 = growth as untreated, 0 = no growth, -100 = all killed)
Holding throughout (details): 10 µM unless noted

`O=C(O)c1ccccc1Cc1ccc(F)c2ccccc12`: the growth with SR leukemia is 107% and 100%; in the experiment with RPMI-8226 leukemia it was 110% and 96.2%; in the experiment on OVCAR-8 ovarian it was 101% and 102%; in the experiment with OVCAR-5 ovarian, 112% and 96.7%; in the experiment on OVCAR-4 ovarian, 110% and 96.6%; with SK-OV-3 ovarian it was 102% and 122%. Also, the growth in the experiment on IGROV1 ovarian was 113% and 119%; in the experiment on OVCAR-3 ovarian, 98.6% and 108%; in the experiment on HS 578T breast, 95% and 103%; in the experiment with NCI/ADR-RES ovarian, 114% and 110%.
Take `COc1ccc(-c2ccccc2)cc1-c1c(Nc2cc(Cl)cc(Cl)c2O)c(=O)c1=O`: the growth in the experiment on SR leukemia was 23.2%; in the experiment with RPMI-8226 leukemia, 25.4%; with OVCAR-8 ovarian, 12.3%; in the experiment with OVCAR-5 ovarian, 28.7%; with OVCAR-4 ovarian it was 16.8%; in the experiment on SK-OV-3 ovarian, -10.8% (active). The growth is 31% with IGROV1 ovarian, 5.32% (active) in the experiment on OVCAR-3 ovarian, 3.42% (active) in the experiment with HS 578T breast and 1.38% (active) in the experiment with NCI/ADR-RES ovarian.
With `NC1=CC(=O)c2cccnc2C1=O`, the growth was -27% (active) in the experiment with SR leukemia; -25.7% (active) with RPMI-8226 leukemia; -5.58% (active) in the experiment on OVCAR-8 ovarian; -70.8% (active) in the experiment on OVCAR-5 ovarian; -84.5% (active) with OVCAR-4 ovarian; 58% with SK-OV-3 ovarian. Moreover, the growth is -53.7% (active) with IGROV1 ovarian, -1.02% (active) in the experiment on OVCAR-3 ovarian, -10.3% (active) in the experiment with HS 578T breast and 1.37% (active) with NCI/ADR-RES ovarian.
`Cc1[nH]c(C(=O)Nc2nc3ccc(NC(=O)CCN)cc3s2)c(Cl)c1Cl`: the growth in the experiment with SR leukemia is 6.56% (active); in the experiment on RPMI-8226 leukemia, 78.4%; in the experiment on OVCAR-8 ovarian, 56.1%; in the experiment on OVCAR-5 ovarian, 92.5%; in the experiment on OVCAR-4 ovarian, 44.8%; with SK-OV-3 ovarian, 107%. Moreover, the growth in the experiment with IGROV1 ovarian was 68.4%; in the experiment with OVCAR-3 ovarian it was 77.3%; in the experiment on HS 578T breast, 90.8%; with NCI/ADR-RES ovarian, 58.4%.
Take `CCCN1C(=O)/C(=c2\sc3n(c2=O)NC2C(N=3)N(CC)C(=O)N2CC)c2ccccc21` (stereo not given): the growth was 30.6% in the experiment on SR leukemia; 45.5% in the experiment with RPMI-8226 leukemia; 35.7% in the experiment on OVCAR-8 ovarian; 39.6% in the experiment with OVCAR-5 ovarian; 63% in the experiment on OVCAR-4 ovarian; 63.6% with SK-OV-3 ovarian. In addition, the growth is 38.9% in the experiment on IGROV1 ovarian, 9.19% (active) in the experiment on OVCAR-3 ovarian, 27.8% in the experiment with HS 578T breast and 8.06% (active) with NCI/ADR-RES ovarian.
Take `COc1cc2c(cc1OCCCOC1=C=C=C(c3ccc4c(c3)c3cc(-c5ccc(OCCCOc6cc7c(cc6OC)C(=O)N6CCC[C@H]6C=N7)cc5)ccc3n4S(=O)(=O)c3ccc(C)cc3)C=C1)N=C[C@@H]1CCCN1C2=O`: the growth in the experiment with SR leukemia is -74% (active); in the experiment on RPMI-8226 leukemia, 17.9%; in the experiment on OVCAR-8 ovarian it was 23.9%; with OVCAR-5 ovarian, 113%; in the experiment on OVCAR-4 ovarian, 58.2%; in the experiment on SK-OV-3 ovarian, 93.7%. Moreover, the growth with IGROV1 ovarian was 14%; with OVCAR-3 ovarian it was 0.652% (active); in the experiment with HS 578T breast, 2.22% (active); in the experiment on NCI/ADR-RES ovarian it was 94%.
Consider `Clc1ccc(/C=N\N2CCCCCC2)cc1`, for which the growth with SR leukemia was 93.8% and 79.5%; with RPMI-8226 leukemia, 107%; in the experiment with OVCAR-8 ovarian, 116% and 98.7%; with OVCAR-5 ovarian it was 87.8% and 95%; in the experiment on OVCAR-4 ovarian, 91.9%; in the experiment on SK-OV-3 ovarian it was 110% and 109%. Further, the growth is 103% with IGROV1 ovarian; 101% and 116% in the experiment on OVCAR-3 ovarian; 109% and 139% in the experiment with HS 578T breast; 104% with NCI/ADR-RES ovarian.
On to `Cc1ccc2nc3ccccc3c(NCc3ccc(Cl)cc3)c2c1`, for which the growth in the experiment with SR leukemia is -9.22% (active); in the experiment on RPMI-8226 leukemia, -28.5% (active); in the experiment on OVCAR-8 ovarian, 52.4%; in the experiment on OVCAR-5 ovarian, 50.7%; with OVCAR-4 ovarian, 37.5%; with SK-OV-3 ovarian, 75.2%. Moreover, the growth is 27.1% with IGROV1 ovarian, 70.9% in the experiment with OVCAR-3 ovarian, 77.8% with HS 578T breast and 42% in the experiment with NCI/ADR-RES ovarian.
For the molecule `C=C(C)[C@@H]1CC[C@]2(C)[C@H](CC(=O)N[C@H]3[C@@H]4C[C@](C)(C(=O)OC)CC[C@]4(C)CC[C@]32C)[C@@]1(C)CCC#N`, the growth is 41.8% with SR leukemia; 48.3% in the experiment on RPMI-8226 leukemia; 78.7% in the experiment on OVCAR-8 ovarian; 91.6% in the experiment on OVCAR-5 ovarian; 76.7% in the experiment on OVCAR-4 ovarian; 97.4% in the experiment with SK-OV-3 ovarian. In addition, the growth with IGROV1 ovarian was 95.2%; in the experiment on OVCAR-3 ovarian, 79.7%; with HS 578T breast it was 93.4%; with NCI/ADR-RES ovarian, 86.6%.
For the molecule `OB(O)c1ccsc1-c1nc2ccc3[nH]ncc3c2c2c1CCCC2`, the growth was 14.1% in the experiment on SR leukemia; 60.3% with RPMI-8226 leukemia; 66.2% in the experiment with OVCAR-8 ovarian; 92.1% with OVCAR-5 ovarian; 72.3% with OVCAR-4 ovarian; 15.3% in the experiment on SK-OV-3 ovarian. Also, the growth with IGROV1 ovarian was 32.6%; in the experiment with OVCAR-3 ovarian, 85.2%; with HS 578T breast, 32.9%; with NCI/ADR-RES ovarian, 75.6%.
Turning to `CC(Sc1ccccc1)C(=O)O` (stereo not given), the growth with SR leukemia is 153%; in the experiment on RPMI-8226 leukemia, 117%; in the experiment with OVCAR-8 ovarian, 99.5%; with OVCAR-5 ovarian, 106%; in the experiment on OVCAR-4 ovarian, 102%; in the experiment on SK-OV-3 ovarian it was 97.3%. In addition, the growth was 81.4% in the experiment with IGROV1 ovarian, 106% in the experiment on OVCAR-3 ovarian, 115% in the experiment with HS 578T breast and 111% with NCI/ADR-RES ovarian.
With `CCCCCC#CC1OC23CCCCC2C(C#N)(C(=N)O3)C1(C#N)C#N` (stereo not given), the growth with SR leukemia is 87%; in the experiment on RPMI-8226 leukemia, 93.3%; in the experiment with OVCAR-8 ovarian it was 85.8%; with OVCAR-5 ovarian, 102%; in the experiment on OVCAR-4 ovarian it was 108%; in the experiment with SK-OV-3 ovarian, 111%. Also, the growth was 99.4% in the experiment with IGROV1 ovarian, 117% with OVCAR-3 ovarian, 94.1% with HS 578T breast and 102% with NCI/ADR-RES ovarian.
With `COc1ccc(/C=C2\COc3ccc(O)c(O)c3C2=O)c(OC)c1OC`, the growth in the experiment on SR leukemia was 9.47% (active); with RPMI-8226 leukemia, -23.6% (active); in the experiment on OVCAR-8 ovarian it was 8.41% (active); in the experiment with OVCAR-5 ovarian it was 36.2%; in the experiment on OVCAR-4 ovarian, 27.8%; in the experiment on SK-OV-3 ovarian, 67%. In addition, the growth was 16.9% in the experiment on IGROV1 ovarian, 9.03% (active) with OVCAR-3 ovarian, 27.9% in the experiment on HS 578T breast and 27% in the experiment with NCI/ADR-RES ovarian.
